PubChem BioAssay AID1527 (The Scripps Research Institute Molecular Screening Center, 2009)
Hit rate of the full screen: of about 290,000 compounds, about 2,600 (0.9%) were called active. This is one part of a sample in which actives are shown more often than they occur. Values without a mark were called inactive.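 The calls were made as follows: active = inhibition above the mean of all tested compounds plus 3 SD, cutoff set per screening run (cut at about 7.5% in these data); inactive = the rest.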

What follows are compounds tested on VIM-2 metallo-beta-lactamase (Pseudomonas aeruginosa) (assay: VIM-2 metallo-beta-lactamase inhibitors, primary screen, biochemical, epi-absorbance readout, Pseudomonas aeruginosa enzyme (AID 1527;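 also: red hydrolysis product quenches plate fluorescence so inhibitors raise well fluorescence; 0% = enzyme with DMSO and 100% = DMSO without enzyme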)). Details: purified VIM-2, nitrocefin hydrolysis, epi-absorbance fluorescence; at 5.6 µM; stronger effect = higher value.

Question: How did the inhibition turn out when Cc1cc2ccccn2c1C(C[N+](=O)[O-])c1c(F)cccc1Cl (stereo not given) was run?
Answer: 0.92%

Question: Which inhibition does the source give for CNC(=O)O/N=C(\N)Cc1csc2ccc(Cl)cc12 here?
Answer: -0.28%

Question: CC(=O)c1c(C)n(C(C)C)c2ccc(O)cc12 was tested. Which inhibition did it give?
Answer: -2.19%

Question: O=C(N/N=C/c1c(O)n(C2CC2)c(=S)[nH]c1=O)c1ccccc1Cl was tested. Which inhibition did it give?
Answer: -1.56%

Question: With CN(C)CC1CCCCC1OC(=O)c1ccc(Cl)c(Cl)c1 (stereo not given) as the compound, how does the inhibition read?
Answer: 0.42%

Question: With Cc1cc(OCc2cc(C(=O)O)oc2C)c2c3c(c(=O)oc2c1)CCCC3 as the compound, how does the inhibition read?
Answer: 56.6% (active)

Question: With Cc1cc(=O)oc2c(C)c(OCC(=O)N3CCN(Cc4ccc5c(c4)OCO5)CC3)ccc12 as the compound, how does the inhibition read?
Answer: 41.5% (active)

Question: For COc1ccc(-n2c(-c3ccccc3)nc3ccccc3c2=O)cc1, which inhibition is on record?
Answer: -3.17%

Question: With CCOC(=O)C1(CCc2ccccc2)CCN(Cc2ccco2)CC1 as the compound, how does the inhibition read?
Answer: -1.92%

Question: For CCN1CCN(C(=O)Cc2coc3cc(C)cc(C)c23)CC1, which inhibition is on record?
Answer: -5.4%

Question: Which inhibition does the source give for O=C(Cc1ccccc1[N+](=O)[O-])N1CCN(Cc2ccc3c(c2)OCO3)CC1 here?
Answer: 1.82%

Question: With COC(=O)COc1cc(C)cc2oc(=O)c3c(c12)CCCC3 as the compound, how does the inhibition read?
Answer: 8.38% (active)

Question: Fc1ccc(N2CCN(Cc3ccc4c(c3)OCO4)CC2)cc1 was tested. Which inhibition did it give?
Answer: -2.76%

Question: Which inhibition does the source give for COCCNC(=O)CN1C2CCC1CC(O)(c1cccnc1)C2 (stereo not given) here?
Answer: -2.88%

Question: Which inhibition does the source give for COc1cc2nc(N3CCN(C(=O)[C@@H]4CCCO4)CC3)nc(N)c2cc1OC here?
Answer: -2.29%
